We go through 14 compounds from PubChem BioAssay.

A short description of test [1]: polyglutamine-triggered caspase-3 activation inhibitors, cell-based (AID 1583). The settings on record: polyglutamine-induced caspase-3 activation, cell assay; stronger effect = higher value;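 tested at 10 µM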.
Test [2] can be described thus: suppressors of polyQ aggregation in yeast, 75Q-TubU reporter (AID 1593). The note with it: Yeast 75Q polyglutamine aggregation reporter.
A short description of test [3]: rescue of polyQ-huntingtin neuronal dysfunction in worms, whole organism, C. elegans mechanosensory neurons, N-terminal huntingtin (AID 1599). The settings on record: touch response, stronger effect = higher value.
Test [4] in a line: inhibitors of mitochondrial cytochrome c release, biochemical, purified mitochondria (AID 1603).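 Also: mouse liver mitochondria challenged with calcium chloride; signal normalized to the plate average as 100%.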 The settings on record: stronger effect = lower value.
The nature of test [5]: inhibitors of polyQ protein aggregation (AID 1604). The settings on record: polyglutamine-induced protein aggregation inhibition assay; stronger effect = higher value; tested at 2.5 µM.
Test [6] can be described thus: enhancers of glutamate uptake in motor neurons, MN-1 cell line (AID 1612).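 Also: tested at 1 µM final; 0% = mean of DMSO vehicle wells on each plate; positive means more glutamate uptake than control and negative means less.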 The note with it: MN-1 motor neuron cells, stronger effect = higher value.
Test [7] in a line: suppressors of polyglutamine aggregation in yeast, 75Q-TubH (AID 1616). The settings on record: S. cerevisiae 75Q-TubH polyglutamine aggregation suppression; stronger effect = higher value.
The nature of test [8]: reducers of polyQ inclusions in PC12 cells, cell-based, NGF-treated PC12, GFPQ80 (AID 1614).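 Also: lower means fewer inclusions and 0 means no inclusions at all.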 The settings on record: PC12 NGF-treated GFP-polyQ80 inclusion reduction.
The nature of test [9]: hESC survival regulators, cell-based (AID 493140).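 Also: cells exposed to compounds for four days before counting.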 The note with it: human embryonic stem cell survival screen; stronger effect = higher value.
For test [10], the target named is ATP-dependent translocase ABCB1 (Homo sapiens) (UniProt P08183). Put plainly: MDR1 (ABCB1) efflux transporter inhibition, cell-based (AID 377; in the data active = fluorescence slope change above about 50%). The note with it: MDR1-expressing cells, fluorescent substrate accumulation slope; stronger effect = higher value; concentration not given here.
Chain of ATP-dependent translocase ABCB1 (Homo sapiens) (P08183 whole entry, looked up): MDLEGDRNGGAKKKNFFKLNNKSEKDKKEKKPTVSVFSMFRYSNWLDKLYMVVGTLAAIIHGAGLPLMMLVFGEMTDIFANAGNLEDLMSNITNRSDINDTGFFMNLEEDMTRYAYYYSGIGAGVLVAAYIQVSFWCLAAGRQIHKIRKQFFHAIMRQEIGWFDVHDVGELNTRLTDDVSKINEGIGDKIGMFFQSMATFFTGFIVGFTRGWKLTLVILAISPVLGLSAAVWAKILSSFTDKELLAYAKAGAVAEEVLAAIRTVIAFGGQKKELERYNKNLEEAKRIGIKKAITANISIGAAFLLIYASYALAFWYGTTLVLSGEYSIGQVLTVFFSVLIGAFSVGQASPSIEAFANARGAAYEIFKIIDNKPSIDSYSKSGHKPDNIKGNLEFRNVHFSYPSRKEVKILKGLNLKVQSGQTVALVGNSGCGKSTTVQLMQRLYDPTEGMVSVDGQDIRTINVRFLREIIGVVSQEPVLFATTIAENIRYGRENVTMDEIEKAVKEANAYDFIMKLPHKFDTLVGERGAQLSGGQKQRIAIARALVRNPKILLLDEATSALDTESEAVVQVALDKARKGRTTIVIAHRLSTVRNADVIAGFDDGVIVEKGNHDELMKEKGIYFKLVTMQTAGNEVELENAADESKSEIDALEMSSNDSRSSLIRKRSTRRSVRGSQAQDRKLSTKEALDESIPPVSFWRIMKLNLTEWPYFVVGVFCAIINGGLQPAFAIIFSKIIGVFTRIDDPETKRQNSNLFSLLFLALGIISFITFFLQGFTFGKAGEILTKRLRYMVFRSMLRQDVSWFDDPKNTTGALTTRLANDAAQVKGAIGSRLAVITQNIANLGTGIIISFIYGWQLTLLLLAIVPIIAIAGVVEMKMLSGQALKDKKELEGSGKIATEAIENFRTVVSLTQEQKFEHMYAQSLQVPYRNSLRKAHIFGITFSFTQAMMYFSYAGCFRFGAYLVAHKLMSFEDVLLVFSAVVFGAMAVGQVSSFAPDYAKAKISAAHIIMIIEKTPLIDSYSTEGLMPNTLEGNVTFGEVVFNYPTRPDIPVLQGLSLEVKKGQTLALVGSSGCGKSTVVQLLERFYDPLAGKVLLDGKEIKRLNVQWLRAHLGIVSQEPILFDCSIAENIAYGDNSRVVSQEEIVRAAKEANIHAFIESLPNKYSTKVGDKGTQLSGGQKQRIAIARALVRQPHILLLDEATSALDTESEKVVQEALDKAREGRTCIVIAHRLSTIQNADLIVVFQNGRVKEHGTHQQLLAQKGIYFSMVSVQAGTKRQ
Test [11] in a line: circadian clock period modulators, cell-based, LOPAC library, luminescence reporter (AID 2774).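 Also: values are relative to mean of DMSO wells on each plate.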 The settings on record: circadian reporter cells, at 7 µM, actives lie on both sides.

Several values for one entry are separate records, joined by “and”; a condition that tells them apart may be missing. Equal values may be shown once. Records with an inconclusive call do not appear. For part of these data: Entries with a potency or affinity are not part of this list. Activity calls are given as the source filed them. Unless noted, no rule for the calls is given here.

Regarding `O=C1OC(c2ccc(O)cc2)(c2ccc(O)cc2)c2ccccc21`, the inhibition in [1] is -3.42%. The score in test [2] was 1.29. The rescue above control in test [3] came out at 8.67. In [4], the cytochrome c release ratio was 4.22. Further, in test [5], the inhibition of aggregation was 70.1%. The glutamate uptake change in test [6] was -16.5%. In addition, in test [7], the aggregation suppression score turned out to be 1.31.

For `COc1ccc2cc3[n+](cc2c1OC)CCc1cc2c(cc1-3)OCO2`, the inhibition in test [1] is -15.4%. Further, the score in [2] worked out at 0.32. In test [3], this compound had a rescue above control of 10.8. For the same compound, the cytochrome c release ratio in test [4] was 0.96. The inhibition of aggregation in test [5] was found to be 65.2%. Also, the glutamate uptake change in [6] came out at 15.2%. In test [8], this compound gave an inclusion score of 2. In addition, the aggregation suppression score in test [7] amounted to 0.27. In addition, the survival in test [9] was 0.5 (inactive).

With `C=CCSCC1Nc2cc(Cl)c(S(N)(=O)=O)cc2S(=O)(=O)N1` (stereo not given), the inhibition in [1] is -19.5%. Besides, the score in test [2] came to 0.96. Besides, in test [3], the rescue above control is 4.12. In addition, the cytochrome c release ratio in [4] was 0.99. The inhibition of aggregation in test [5] was -7.48%. Besides, the glutamate uptake change in test [6] was -15.5%. This compound also returned an inclusion score in [8] of 2. Moreover, the aggregation suppression score in [7] stood at 0.983. The survival in test [9] is 6.42 (inactive).

On to `CCN(CC)CCOC(=O)C(c1ccccc1)c1ccccc1`, for which the inhibition in [1] worked out at 11.6%. In test [2], this compound came in with a score of 0.88. In test [3], this compound showed a rescue above control of 8.76. Moreover, the cytochrome c release ratio in test [4] was 1.09. Further, the inhibition of aggregation in test [5] was 66.7%. In addition, the glutamate uptake change in test [6] worked out at 15.8%. Also, the inclusion score in test [8] is 2. The compound further displayed an aggregation suppression score in test [7] of 0.888. Further, the survival in test [9] is 11.2 (inactive).

`COc1ccc(CCN2CCC(Nc3nc4ccccc4n3Cc3ccc(F)cc3)CC2)cc1`: in test [10], the fluorescence slope change was 189% (active). In addition, the inhibition in test [1] turned out to be 17.9%. Besides, the score in test [2] was 1.54. Also, in [3], the rescue above control is 0. In addition, in test [4], the cytochrome c release ratio was 0.61. Also, in test [5], the inhibition of aggregation is -3.03%. The glutamate uptake change in test [6] came to 31.2%. The compound further had an aggregation suppression score in test [7] of 1.26. Besides, in test [9], the survival is 1.58 (inactive).

As to `CN1CCN2c3ccccc3Cc3ccccc3C2C1` (stereo not given), the fluorescence slope change in [10] was 67.1% (active). For the same compound, in [1], the inhibition was -9.95%. The same compound came in with a score in [2] of 1.13. In test [3], this compound gave a rescue above control of 36.1. In addition, the cytochrome c release ratio in [4] stood at 0.7. In addition, the inhibition of aggregation in test [5] is 60.7%. Also, the glutamate uptake change in test [6] is 12.1%. Moreover, the aggregation suppression score in test [7] came out at 1.3. In addition, the period change in test [11] is 0.145 h (inactive). In addition, the survival in test [9] is 11.2 (inactive).

For the compound `CC(CN(C)C)CN1c2ccccc2CCc2ccccc21` (stereo not given), the fluorescence slope change in test [10] is 61.2% (active). Besides, in [1], the inhibition was determined as 11.6%. The score in test [2] came to 1.5. For the same compound, the rescue above control in test [3] was -11.6. The cytochrome c release ratio in test [4] was 0.94. The inhibition of aggregation in test [5] came out at 23.8%. For the same compound, in [6], the glutamate uptake change came out at 14.6%. The compound also yielded an aggregation suppression score in test [7] of 1.32. Also, the period change in test [11] was -0.085 h (inactive). In addition, in [9], the survival is 2.17 (inactive).

With `CCC(=O)O[C@H]1[C@H](O[C@@H]2[C@@H](C)[C@H](O[C@H]3C[C@@](C)(OC)[C@@H](O)[C@H](C)O3)[C@@H](C)C(=O)O[C@H](CC)[C@@](C)(O)[C@H](O)[C@@H](C)C(=O)[C@H](C)C[C@@]2(C)O)O[C@H](C)C[C@@H]1N(C)C`, in [1], the inhibition is -0.34%. In addition, the score in test [2] is -0.96. The compound also showed a rescue above control in test [3] of 11.4. In [4], the cytochrome c release ratio stood at 1.02. Moreover, the inhibition of aggregation in test [5] was 87.3%. Besides, the glutamate uptake change in test [6] was -11.5%. Moreover, in test [7], the aggregation suppression score was -0.59.

As for `CC(C)COCC(CN(Cc1ccccc1)c1ccccc1)N1CCCC1` (stereo not given), the fluorescence slope change in test [10] is 131% (active). For the same compound, in [1], the inhibition came to 7.56%. Further, the score in test [2] was found to be 1.17. Moreover, in test [3], the rescue above control worked out at 1.23. For the same compound, in test [4], the cytochrome c release ratio is 0.32. Also, the inhibition of aggregation in test [5] is 23.6%. Moreover, the glutamate uptake change in [6] is 12.6%. This compound returned an aggregation suppression score in test [7] of 1.08. In addition, in test [11], the period change is 0.04 h (inactive). Also, the survival in test [9] was 5.92 (inactive).

`Cc1nc2sccn2c(=O)c1CCN1CCC(=C(c2ccc(F)cc2)c2ccc(F)cc2)CC1`: the inhibition in test [1] is -6.39%. Also, in [2], the score turned out to be 1.46. For the same compound, the rescue above control in test [3] is 0. In addition, in test [4], the cytochrome c release ratio is 0.36. The inhibition of aggregation in [5] is 7.32%. In [6], the glutamate uptake change is 29.6%. The aggregation suppression score in test [7] stood at 1.39. The period change in test [11] was 0.08 h (inactive).

On to `CCOC(=O)C(C)(C)Oc1ccc(Cl)cc1`, for which the inhibition in [1] is 24.9% and 18.3%. The score in [2] was 0.66 and 0.84. Further, the rescue above control in test [3] is -9.07 and 5.03. Moreover, in [4], the cytochrome c release ratio was 0.65 and 0.84. In test [5], the inhibition of aggregation was 70.5% and -5.88%. Also, the glutamate uptake change in test [6] was -11.1% and 6.19%. Besides, the aggregation suppression score in test [7] was 0.624 and 0.92. In addition, in test [11], the period change is -0.13 h (inactive). The survival in test [9] is 82.4 (inactive).

As to `CCCCC(CC)CN1CN(CC(CC)CCCC)CC(C)(N)C1` (stereo not given), in test [10], the fluorescence slope change was 61.9% (active). Also, the inhibition in [1] amounted to 22.5%. In [2], this compound returned a score of 0.11. In addition, the rescue above control in [3] turned out to be 0. Moreover, in [4], the cytochrome c release ratio was 0.41. Further, the inhibition of aggregation in test [5] worked out at 1.83%. Also, the glutamate uptake change in [6] is 2.82%. Also, the aggregation suppression score in test [7] was 0.306. Also, in [9], the survival was 6.83 (inactive).

`CCN(CC)CCOc1ccc(/C(=C(\Cl)c2ccccc2)c2ccccc2)cc1`: the inhibition in test [1] is -2.8%. For the same compound, the score in test [2] was -0.01. Also, the rescue above control in test [3] stood at 11.2. Further, the cytochrome c release ratio in test [4] was determined as 4.67. Moreover, the inhibition of aggregation in test [5] was 46.5%. For the same compound, in test [6], the glutamate uptake change is -0.41%. This compound registered an aggregation suppression score in test [7] of 0.524.

With `CCCCCCc1ccc(O)cc1O`, the inhibition in test [1] came out at 8.69%. The compound also displayed a score in [2] of 0. Also, in test [3], the rescue above control is -4.19. Further, the cytochrome c release ratio in [4] was 0.54. In addition, in [5], the inhibition of aggregation was determined as 56.7%. Besides, the glutamate uptake change in test [6] amounted to 15.5%. Moreover, in test [7], the aggregation suppression score was -0.0012.
